The text below walks through data of ChEMBL document CHEMBL1961873, “Compounds: GSK PKIS; Assays: Nanosyn kinase panel” (2012).

Assay [1] deals with T1, Inhibitor of nuclear factor kappa-B kinase subunit epsilon (Homo sapiens) (UniProt Q14164).
T1 sequence (whole entry): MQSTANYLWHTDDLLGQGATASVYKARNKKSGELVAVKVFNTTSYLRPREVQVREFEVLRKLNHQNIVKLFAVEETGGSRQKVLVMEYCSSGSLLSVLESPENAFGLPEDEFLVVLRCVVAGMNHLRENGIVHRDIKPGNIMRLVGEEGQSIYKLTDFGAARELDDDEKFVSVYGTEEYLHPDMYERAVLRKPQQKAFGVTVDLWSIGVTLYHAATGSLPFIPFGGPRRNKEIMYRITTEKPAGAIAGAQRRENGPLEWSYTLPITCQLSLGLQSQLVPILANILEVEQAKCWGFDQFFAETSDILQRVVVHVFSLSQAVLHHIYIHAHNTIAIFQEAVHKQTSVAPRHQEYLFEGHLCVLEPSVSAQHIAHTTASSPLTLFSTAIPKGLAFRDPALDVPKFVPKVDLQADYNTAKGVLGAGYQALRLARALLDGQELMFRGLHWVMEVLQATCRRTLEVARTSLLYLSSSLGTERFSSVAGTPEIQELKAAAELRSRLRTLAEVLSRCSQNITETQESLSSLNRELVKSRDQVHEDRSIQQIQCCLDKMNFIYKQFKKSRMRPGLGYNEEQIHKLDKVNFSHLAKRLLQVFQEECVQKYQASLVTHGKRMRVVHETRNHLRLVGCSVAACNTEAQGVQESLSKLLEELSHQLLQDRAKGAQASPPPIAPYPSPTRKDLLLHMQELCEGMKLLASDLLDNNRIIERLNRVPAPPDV
Conditions: at 1 µM.

For assay [2], the target named is T2, Serine/threonine-protein kinase Nek1 (Homo sapiens) (UniProt Q96PY6).
T2 sequence (whole entry): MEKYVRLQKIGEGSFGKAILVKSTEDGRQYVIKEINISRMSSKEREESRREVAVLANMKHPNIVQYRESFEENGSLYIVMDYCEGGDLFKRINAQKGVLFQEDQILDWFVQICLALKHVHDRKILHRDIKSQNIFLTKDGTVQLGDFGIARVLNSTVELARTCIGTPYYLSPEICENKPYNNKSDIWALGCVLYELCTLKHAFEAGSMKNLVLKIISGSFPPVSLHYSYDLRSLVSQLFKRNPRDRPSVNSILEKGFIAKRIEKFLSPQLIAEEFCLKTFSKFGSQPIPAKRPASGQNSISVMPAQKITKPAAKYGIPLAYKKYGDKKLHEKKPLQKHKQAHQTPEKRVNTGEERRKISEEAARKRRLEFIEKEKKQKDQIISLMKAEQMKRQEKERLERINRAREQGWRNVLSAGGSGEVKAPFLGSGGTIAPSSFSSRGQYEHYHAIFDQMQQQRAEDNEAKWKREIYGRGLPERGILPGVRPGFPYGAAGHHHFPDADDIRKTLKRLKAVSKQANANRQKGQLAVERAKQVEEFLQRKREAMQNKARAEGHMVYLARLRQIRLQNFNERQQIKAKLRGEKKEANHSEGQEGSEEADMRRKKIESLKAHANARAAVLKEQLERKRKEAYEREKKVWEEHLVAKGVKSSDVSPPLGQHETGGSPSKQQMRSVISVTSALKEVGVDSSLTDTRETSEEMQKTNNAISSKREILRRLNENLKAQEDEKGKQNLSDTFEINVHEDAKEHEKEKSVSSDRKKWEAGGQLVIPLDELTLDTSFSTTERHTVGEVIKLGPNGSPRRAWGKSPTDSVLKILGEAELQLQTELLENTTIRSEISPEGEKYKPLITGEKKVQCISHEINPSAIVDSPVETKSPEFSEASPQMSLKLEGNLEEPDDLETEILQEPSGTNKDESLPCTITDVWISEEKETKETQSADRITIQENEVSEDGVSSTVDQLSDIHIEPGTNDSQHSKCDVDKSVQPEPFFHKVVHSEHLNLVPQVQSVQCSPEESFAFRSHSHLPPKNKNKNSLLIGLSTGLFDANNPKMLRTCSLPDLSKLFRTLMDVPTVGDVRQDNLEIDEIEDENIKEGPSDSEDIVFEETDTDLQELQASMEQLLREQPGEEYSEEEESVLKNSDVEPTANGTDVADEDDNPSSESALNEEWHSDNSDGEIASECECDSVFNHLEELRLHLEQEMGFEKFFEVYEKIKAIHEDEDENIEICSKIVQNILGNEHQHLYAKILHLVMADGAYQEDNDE
Conditions: at 0.1 µM.

Assay [3] addresses T2, Serine/threonine-protein kinase Nek1 (Homo sapiens). Conditions: at 1 µM.
Assay [4] deals with T3, Serine/threonine-protein kinase Nek2 (Homo sapiens) (UniProt P51955).
T3 sequence (whole entry): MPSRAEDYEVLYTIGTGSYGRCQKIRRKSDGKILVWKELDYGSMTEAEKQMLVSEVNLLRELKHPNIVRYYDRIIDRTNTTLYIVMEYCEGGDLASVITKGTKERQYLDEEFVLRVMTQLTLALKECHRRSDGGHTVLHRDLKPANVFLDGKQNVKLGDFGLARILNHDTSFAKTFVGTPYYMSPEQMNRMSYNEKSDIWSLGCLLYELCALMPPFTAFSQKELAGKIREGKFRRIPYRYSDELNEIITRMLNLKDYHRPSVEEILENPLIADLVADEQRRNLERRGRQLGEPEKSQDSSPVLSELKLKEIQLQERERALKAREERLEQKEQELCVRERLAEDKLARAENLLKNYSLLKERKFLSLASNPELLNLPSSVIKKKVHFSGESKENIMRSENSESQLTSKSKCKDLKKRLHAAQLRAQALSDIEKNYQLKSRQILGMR
Conditions: at 0.1 µM.

The target in assay [5] is T3, Serine/threonine-protein kinase Nek2 (Homo sapiens). The settings on record: at 1 µM.
Assay [6] has as its target Serine/threonine-protein kinase Nek6 (Homo sapiens) (UniProt Q9HC98). The settings on record: at 0.1 µM.
Assay [7] shares this target. The settings on record: at 1 µM.
Assay [8] addresses Serine/threonine-protein kinase Nek7 (Homo sapiens) (UniProt Q8TDX7). The settings on record: at 0.1 µM.
For assay [9] the target is unchanged. Conditions: at 1 µM.
For assay [10], the target named is T4, Serine/threonine-protein kinase Nek9 (Homo sapiens) (UniProt Q8TD19).
T4 sequence (whole entry): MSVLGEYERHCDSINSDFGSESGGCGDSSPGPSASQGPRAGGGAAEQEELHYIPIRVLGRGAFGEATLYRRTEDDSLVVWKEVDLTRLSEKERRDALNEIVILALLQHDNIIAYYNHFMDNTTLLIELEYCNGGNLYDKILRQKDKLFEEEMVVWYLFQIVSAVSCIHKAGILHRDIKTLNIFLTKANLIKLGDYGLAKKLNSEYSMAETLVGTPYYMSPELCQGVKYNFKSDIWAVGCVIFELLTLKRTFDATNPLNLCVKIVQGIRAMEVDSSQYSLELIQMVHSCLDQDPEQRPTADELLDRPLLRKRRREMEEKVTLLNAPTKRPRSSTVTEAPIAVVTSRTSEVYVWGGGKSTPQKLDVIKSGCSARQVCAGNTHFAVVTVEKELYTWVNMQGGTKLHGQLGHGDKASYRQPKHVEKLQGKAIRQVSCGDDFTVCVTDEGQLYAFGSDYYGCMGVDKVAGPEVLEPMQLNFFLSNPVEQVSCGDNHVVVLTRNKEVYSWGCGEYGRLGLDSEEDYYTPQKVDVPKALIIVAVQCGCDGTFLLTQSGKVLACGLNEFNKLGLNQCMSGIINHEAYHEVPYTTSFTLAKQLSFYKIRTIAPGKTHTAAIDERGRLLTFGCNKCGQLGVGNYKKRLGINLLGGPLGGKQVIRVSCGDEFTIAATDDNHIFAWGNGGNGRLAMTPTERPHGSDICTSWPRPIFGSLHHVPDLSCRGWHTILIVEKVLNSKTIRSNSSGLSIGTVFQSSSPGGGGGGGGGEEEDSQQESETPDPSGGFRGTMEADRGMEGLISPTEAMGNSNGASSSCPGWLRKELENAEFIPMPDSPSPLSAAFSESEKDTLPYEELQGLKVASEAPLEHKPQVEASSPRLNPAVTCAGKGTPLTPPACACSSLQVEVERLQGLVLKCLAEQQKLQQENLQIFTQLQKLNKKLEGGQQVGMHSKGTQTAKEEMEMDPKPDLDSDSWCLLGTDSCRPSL
Conditions: at 0.1 µM.

Assay [11] addresses T4, Serine/threonine-protein kinase Nek9 (Homo sapiens). The settings on record: at 1 µM.
In assay [12] the target is Serine/threonine-protein kinase PLK1 (Homo sapiens) (UniProt P53350). The settings on record: at 0.1 µM.
Chain of Serine/threonine-protein kinase PLK1 (Homo sapiens) (P53350 whole entry): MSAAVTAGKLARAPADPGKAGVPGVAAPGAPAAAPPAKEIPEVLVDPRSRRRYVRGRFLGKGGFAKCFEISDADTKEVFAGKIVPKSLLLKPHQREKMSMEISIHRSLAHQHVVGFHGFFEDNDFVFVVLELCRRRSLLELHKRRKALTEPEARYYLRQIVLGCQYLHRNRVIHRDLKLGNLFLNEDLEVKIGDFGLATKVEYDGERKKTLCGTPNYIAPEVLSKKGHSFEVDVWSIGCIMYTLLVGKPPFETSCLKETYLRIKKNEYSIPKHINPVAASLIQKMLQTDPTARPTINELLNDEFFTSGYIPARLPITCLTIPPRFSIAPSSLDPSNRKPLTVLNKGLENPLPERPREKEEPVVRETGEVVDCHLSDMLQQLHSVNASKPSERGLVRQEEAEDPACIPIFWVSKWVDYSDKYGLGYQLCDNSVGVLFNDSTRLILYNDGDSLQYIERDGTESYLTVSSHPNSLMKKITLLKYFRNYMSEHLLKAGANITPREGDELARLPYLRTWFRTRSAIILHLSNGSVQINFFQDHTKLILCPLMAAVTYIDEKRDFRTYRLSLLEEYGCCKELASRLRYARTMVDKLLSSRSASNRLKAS
Assay [13] has the same target. The settings on record: at 1 µM.
For assay [14], the target named is T5, Dual specificity protein kinase TTK (Homo sapiens) (UniProt P33981).
T5 sequence (whole entry): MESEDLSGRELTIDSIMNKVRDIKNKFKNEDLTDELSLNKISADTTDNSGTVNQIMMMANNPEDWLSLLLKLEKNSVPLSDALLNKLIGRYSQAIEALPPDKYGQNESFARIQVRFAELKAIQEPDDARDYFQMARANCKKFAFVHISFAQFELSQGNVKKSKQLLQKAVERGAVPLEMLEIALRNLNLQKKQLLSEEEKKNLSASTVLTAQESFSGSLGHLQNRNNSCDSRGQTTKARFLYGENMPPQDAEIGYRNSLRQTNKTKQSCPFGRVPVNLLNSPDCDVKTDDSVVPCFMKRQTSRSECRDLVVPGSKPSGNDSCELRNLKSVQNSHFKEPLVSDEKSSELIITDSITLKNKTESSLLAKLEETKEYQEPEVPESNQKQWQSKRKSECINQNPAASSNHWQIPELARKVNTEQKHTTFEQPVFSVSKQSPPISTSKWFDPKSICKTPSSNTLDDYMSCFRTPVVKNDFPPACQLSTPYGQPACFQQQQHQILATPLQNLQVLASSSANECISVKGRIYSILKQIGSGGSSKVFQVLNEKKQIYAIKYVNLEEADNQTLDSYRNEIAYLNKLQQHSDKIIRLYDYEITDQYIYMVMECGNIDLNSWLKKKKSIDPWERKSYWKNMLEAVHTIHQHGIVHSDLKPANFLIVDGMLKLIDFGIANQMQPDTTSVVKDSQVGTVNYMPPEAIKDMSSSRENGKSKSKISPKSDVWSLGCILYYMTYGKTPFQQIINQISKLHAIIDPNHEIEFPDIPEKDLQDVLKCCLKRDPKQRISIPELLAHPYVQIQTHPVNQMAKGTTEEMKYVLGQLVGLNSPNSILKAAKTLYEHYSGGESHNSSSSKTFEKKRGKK
The settings on record: at 0.1 µM.

Assay [15] has as its system T6, Receptor-type tyrosine-protein kinase FLT3 (Homo sapiens), P36888 [D835Y].
T6 sequence (whole entry): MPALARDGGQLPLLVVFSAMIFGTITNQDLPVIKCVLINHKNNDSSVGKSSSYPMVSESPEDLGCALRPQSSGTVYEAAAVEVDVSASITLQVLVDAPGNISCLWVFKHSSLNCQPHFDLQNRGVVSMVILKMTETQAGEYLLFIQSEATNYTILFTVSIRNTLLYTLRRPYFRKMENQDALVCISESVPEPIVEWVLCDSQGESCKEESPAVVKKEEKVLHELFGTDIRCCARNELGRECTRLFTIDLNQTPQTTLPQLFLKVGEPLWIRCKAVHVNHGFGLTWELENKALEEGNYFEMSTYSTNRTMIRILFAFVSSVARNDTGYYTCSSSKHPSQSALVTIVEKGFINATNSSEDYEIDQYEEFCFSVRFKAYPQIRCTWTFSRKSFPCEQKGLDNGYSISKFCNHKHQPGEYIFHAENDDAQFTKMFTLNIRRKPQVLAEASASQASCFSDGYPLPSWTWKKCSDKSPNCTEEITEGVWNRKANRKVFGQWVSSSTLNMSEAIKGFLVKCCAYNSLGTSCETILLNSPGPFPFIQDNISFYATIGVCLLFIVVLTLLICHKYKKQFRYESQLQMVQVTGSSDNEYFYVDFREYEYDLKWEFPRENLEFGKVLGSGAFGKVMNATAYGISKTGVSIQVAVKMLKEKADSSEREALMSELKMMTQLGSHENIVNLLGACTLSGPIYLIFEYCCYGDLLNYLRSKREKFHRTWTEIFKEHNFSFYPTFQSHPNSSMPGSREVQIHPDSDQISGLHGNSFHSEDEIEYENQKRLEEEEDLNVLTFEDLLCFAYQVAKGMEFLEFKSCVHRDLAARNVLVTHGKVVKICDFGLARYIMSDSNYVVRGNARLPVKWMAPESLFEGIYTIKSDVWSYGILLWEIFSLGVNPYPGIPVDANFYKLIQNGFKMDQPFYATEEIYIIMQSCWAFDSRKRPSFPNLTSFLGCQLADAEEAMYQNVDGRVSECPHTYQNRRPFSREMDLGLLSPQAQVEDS
Conditions: at 1 µM.

In assay [16] the target is Vascular endothelial growth factor receptor 3 (Homo sapiens) (UniProt P35916). Conditions: at 0.1 µM.
Chain of Vascular endothelial growth factor receptor 3 (Homo sapiens) (P35916 whole entry): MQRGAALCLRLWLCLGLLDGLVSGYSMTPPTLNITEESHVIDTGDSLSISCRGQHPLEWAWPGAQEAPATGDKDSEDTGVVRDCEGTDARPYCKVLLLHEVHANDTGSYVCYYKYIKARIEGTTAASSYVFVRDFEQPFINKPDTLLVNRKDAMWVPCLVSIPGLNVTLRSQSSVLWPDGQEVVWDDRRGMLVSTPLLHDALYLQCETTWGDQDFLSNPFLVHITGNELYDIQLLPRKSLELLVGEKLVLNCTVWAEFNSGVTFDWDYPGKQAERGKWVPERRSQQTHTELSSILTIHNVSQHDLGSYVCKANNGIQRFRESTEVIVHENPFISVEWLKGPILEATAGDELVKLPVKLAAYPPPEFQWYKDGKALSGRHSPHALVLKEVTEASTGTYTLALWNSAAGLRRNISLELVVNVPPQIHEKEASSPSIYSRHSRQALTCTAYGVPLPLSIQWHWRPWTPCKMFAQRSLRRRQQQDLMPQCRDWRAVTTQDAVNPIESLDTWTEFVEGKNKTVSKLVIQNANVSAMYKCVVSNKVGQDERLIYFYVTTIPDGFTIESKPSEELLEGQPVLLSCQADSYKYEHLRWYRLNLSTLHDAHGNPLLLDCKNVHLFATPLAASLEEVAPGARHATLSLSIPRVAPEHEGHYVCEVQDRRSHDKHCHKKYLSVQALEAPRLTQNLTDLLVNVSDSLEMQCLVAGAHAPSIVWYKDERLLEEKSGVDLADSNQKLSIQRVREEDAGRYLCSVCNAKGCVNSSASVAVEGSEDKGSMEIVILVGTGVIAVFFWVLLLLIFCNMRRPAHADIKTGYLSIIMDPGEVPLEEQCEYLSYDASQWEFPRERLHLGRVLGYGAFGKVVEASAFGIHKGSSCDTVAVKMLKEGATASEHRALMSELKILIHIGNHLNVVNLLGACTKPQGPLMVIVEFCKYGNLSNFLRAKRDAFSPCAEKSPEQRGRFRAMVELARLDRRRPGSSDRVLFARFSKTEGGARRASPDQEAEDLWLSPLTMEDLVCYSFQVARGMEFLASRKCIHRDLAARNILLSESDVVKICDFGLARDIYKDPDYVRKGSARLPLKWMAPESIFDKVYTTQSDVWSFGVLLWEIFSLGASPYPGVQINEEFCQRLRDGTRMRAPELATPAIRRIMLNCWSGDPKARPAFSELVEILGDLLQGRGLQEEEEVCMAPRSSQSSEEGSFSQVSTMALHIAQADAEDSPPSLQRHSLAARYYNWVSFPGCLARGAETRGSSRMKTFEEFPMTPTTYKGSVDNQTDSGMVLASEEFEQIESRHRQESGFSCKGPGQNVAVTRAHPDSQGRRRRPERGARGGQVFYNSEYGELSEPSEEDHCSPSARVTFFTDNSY
The target is the same in assay [17]. Conditions: at 1 µM.
For assay [18], the target named is Macrophage colony-stimulating factor 1 receptor (Homo sapiens) (UniProt P07333). Conditions: at 0.1 µM.
Chain of Macrophage colony-stimulating factor 1 receptor (Homo sapiens) (P07333 whole entry): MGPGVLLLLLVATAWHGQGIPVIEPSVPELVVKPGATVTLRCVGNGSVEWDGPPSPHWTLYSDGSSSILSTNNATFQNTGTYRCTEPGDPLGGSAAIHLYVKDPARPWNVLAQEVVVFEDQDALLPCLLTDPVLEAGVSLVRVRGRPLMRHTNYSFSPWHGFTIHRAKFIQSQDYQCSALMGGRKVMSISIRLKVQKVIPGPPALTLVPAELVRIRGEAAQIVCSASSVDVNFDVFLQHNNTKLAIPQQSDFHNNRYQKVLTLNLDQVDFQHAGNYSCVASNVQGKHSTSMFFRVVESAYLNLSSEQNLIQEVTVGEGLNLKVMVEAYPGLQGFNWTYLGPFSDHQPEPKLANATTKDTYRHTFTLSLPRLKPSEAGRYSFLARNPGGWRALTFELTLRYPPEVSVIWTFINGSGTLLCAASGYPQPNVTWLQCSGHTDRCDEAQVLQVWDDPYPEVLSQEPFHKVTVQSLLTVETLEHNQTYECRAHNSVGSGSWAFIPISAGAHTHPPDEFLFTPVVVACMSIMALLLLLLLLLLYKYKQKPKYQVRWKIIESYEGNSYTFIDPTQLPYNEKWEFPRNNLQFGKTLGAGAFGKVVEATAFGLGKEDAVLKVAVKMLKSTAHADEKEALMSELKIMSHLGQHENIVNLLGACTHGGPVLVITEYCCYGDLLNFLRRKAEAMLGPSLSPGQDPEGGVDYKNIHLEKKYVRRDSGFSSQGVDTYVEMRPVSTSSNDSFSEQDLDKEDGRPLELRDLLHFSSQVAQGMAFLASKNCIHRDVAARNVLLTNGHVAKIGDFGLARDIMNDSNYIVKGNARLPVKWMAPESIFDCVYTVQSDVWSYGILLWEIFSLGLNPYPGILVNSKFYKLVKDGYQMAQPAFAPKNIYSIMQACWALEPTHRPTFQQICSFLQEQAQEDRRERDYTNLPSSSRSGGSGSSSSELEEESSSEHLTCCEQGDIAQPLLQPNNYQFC
For assay [19] the target is unchanged. Conditions: at 1 µM.
For assay [20], the target named is Tyrosine-protein kinase Fyn (Homo sapiens) (UniProt P06241). Conditions: at 0.1 µM.
Chain of Tyrosine-protein kinase Fyn (Homo sapiens) (P06241 2-537 limits assumed): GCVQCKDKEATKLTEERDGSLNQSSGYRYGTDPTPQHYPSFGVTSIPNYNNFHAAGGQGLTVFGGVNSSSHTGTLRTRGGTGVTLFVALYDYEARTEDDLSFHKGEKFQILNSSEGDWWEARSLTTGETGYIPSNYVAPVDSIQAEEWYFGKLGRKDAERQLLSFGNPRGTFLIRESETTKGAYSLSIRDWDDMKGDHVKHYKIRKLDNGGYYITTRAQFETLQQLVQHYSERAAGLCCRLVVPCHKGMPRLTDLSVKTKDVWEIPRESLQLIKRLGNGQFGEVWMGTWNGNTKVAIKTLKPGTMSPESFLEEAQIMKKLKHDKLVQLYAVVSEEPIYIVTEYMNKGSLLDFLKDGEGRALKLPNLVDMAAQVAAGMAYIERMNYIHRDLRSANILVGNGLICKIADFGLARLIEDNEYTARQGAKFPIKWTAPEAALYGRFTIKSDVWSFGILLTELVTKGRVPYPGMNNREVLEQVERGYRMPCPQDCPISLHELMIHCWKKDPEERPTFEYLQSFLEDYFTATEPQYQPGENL

Chain of Serine/threonine-protein kinase Nek6 (Homo sapiens) (Q9HC98 whole entry): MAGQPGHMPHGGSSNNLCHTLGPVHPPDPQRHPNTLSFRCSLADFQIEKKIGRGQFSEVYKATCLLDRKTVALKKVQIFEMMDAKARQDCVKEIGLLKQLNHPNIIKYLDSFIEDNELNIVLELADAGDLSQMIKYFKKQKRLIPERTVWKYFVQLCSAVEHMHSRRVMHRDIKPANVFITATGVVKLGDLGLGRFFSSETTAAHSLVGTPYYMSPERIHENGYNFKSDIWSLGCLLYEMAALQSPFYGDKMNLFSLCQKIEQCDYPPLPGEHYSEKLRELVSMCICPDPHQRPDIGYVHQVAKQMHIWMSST
Chain of Serine/threonine-protein kinase Nek7 (Homo sapiens) (Q8TDX7 whole entry, looked up): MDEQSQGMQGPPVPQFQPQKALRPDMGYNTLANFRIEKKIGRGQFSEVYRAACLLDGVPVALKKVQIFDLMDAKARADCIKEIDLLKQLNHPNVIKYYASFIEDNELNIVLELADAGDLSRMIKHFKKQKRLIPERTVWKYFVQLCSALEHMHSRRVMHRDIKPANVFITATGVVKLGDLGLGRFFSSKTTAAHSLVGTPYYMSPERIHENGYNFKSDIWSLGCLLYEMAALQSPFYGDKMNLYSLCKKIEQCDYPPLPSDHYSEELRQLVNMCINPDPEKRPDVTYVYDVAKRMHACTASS

Broadly, the inhibition is the relative decrease from the control value, in per cent. For the compound `COc1cc(/C=N/Nc2ncnc3c2cnn3C(C)C)ccc1O`, the inhibition in assay [1] amounted to 1.92%; in assay [2], 2.42%; in assay [3] it was 10.4%; in [4], 2.62%; in assay [5], 6.4%; in assay [6], 2.57%. For the same compound, the inhibition was 1.52% in assay [7]; 5.39% in assay [8]; 2.72% in [9]; -0.27% in [10]; 5.67% in [11]; 3.79% in assay [12]. Also, the inhibition in assay [13] is 4.86%; in [14] it was 4.56%; in [15], 23.1%; in assay [16], 13.8%; in assay [17] it was 22.1%; in assay [18], 8.23%. For the same compound, the figures for the inhibition in assay [19] and in [20] were 42.3% and 8.53%, respectively.
